PubChem BioAssay AID588683 (Broad Institute, 2011)
Entries with a potency or affinity are not part of this list.

Biological target: Kelch-like ECH-associated protein 1 (Homo sapiens) + Nuclear factor erythroid 2-related factor 2 (Homo sapiens) (UniProt Q14145+Q16236)
Assay: Keap1-Nrf2 protein-protein interaction inhibitors, dose response, biochemical, fluorescence polarization, cherry-picked samples (AID 588683);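 also: Kelch domain of Keap1 binding a fluorescein-labelled 9mer Nrf2 peptide; more negative means stronger inhibition of peptide binding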
Conditions: Keap1/Nrf2 peptide fluorescence polarization, plate reader; series mostly up to 26 µM; activity change, negative = inhibition: at the top concentration; call rule not given here

Kelch-like ECH-associated protein 1 (Homo sapiens) + Nuclear factor erythroid 2-related factor 2 (Homo sapiens), sequence (Q14145 whole entry, looked up, the tested form may be a part): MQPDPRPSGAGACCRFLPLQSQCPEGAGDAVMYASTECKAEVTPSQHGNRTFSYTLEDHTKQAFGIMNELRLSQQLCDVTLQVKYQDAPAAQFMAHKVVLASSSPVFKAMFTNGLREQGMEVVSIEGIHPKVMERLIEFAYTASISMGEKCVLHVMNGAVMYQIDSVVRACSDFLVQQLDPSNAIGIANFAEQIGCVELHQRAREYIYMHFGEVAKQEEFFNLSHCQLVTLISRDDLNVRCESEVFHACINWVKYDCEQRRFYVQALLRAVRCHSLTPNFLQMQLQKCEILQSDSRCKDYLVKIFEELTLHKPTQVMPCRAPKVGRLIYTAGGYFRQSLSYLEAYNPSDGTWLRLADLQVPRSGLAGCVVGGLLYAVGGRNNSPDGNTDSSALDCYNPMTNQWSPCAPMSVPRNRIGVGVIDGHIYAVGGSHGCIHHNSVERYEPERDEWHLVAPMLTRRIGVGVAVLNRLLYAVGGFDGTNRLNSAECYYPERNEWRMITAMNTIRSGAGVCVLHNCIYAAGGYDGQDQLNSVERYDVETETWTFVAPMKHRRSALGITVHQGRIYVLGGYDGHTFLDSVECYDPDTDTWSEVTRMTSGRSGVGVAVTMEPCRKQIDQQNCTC
Kelch-like ECH-associated protein 1 (Homo sapiens) + Nuclear factor erythroid 2-related factor 2 (Homo sapiens), sequence (Q16236 whole entry, looked up, the tested form may be a part): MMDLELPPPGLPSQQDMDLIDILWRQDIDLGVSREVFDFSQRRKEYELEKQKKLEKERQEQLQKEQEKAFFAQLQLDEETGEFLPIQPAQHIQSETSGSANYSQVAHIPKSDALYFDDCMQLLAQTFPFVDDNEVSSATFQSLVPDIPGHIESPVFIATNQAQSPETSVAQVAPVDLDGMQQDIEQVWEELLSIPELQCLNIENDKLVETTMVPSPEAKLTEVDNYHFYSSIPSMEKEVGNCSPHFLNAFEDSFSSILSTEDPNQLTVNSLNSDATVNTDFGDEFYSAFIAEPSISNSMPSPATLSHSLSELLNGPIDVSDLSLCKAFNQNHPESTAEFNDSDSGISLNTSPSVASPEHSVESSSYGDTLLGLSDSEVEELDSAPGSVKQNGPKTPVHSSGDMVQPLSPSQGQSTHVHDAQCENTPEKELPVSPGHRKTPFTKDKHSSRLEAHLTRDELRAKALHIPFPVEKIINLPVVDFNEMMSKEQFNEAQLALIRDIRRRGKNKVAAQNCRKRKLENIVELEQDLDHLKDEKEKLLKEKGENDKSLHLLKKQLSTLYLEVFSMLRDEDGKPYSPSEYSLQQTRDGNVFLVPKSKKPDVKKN

Activity change, negative = inhibition, inactive:
CCCCC1OC23CCCCC2C(C#N)(C#N)C1(C#N)C(=N)O3 (stereo not drawn) -8.61%, CCCC(=O)Nc1ccc(C(=O)NCCCn2ccnc2)cc1 9.53%, Cc1ccc(C2C3CN(C(C)C)CC=C3C(C#N)=C(N)C2(C#N)C#N)cc1 (stereo not drawn) -9.88%, CCOC(=O)C1=C(C)NC(C)=C(C(=O)OCC)C1c1ccc([N+](=O)[O-])s1 1.9%, O=S(=O)([O-])CCC[n+]1c(SCCCS(=O)(=O)O)sc2ccc(Cl)cc21 -4.67%, O=c1[nH]c(/C=C/c2cccc3ccccc23)nc2ccccc12 11.9%, N#C/C(=C\c1ccc[nH]1)C(=O)N1CCCCC1 -0.671%, Cc1cc[n+](-c2[nH]c(=O)sc2/C=N/NC([S-])=Nc2ccccc2)cc1 39%, CCN1CC=C2C(C1)C(c1ccc(Cl)s1)C(C#N)=C(N)C2(C#N)C#N (stereo not drawn) -10%, COc1ccc(C2=CC(c3ccco3)n3ncnc3N2)cc1 (stereo not drawn) -16.9%, O=c1[nH]c(=S)[nH]c2c1C(c1ccc(Br)cc1)c1c([nH]c(=S)[nH]c1=O)O2 -2.56%, COc1cc(CO)ccc1Oc1nc2ccccc2n2cnnc12 -3.41%, O=C(CCc1ccccc1)NNc1ccc(F)cc1 2.16%, O=C(COC(=O)/C=C/c1cccc(Cl)c1)NC1CC1 10.7%, CSc1nsc2nc(=O)c(/C=C3\C=Nc4ccccc43)c(N)n12 20.7%, CC(C)C(C(=O)O)N1C(=O)/C(=C/C=C/c2ccco2)SC1=S (stereo not drawn) 5.72%, COCCCN1C(=O)c2ccc(C(=O)Nc3ccc(C)cc3C)cc2C1=O -4.5%, Cc1cscc1NC(=O)/C=C/C(=O)O -3.38%, OC(Cc1ccncc1)(c1ccccc1)c1ccccc1 -9.67%, Clc1ccc(-c2noc(CN3CCOCC3)n2)cc1 -5.41%, COc1ccc2c(c1)c1nc3ccccc3nc1n2CC(=O)OC(C)C -4.13%, CCOc1ccc(OCCCC(=O)N(CC)CC(=O)Nc2c(F)cccc2F)cc1 1.23%, CC(=O)c1ccc2c(c1)C1C=CCC1C(C(=O)O)N2 (stereo not drawn) -4.16%, COc1ccc(/C=c2\s/c(=C(/C#N)C(=O)NCc3ccco3)n(-c3ccccc3)c2=O)cc1 5.04%, COc1ccc(OC)c(S(=O)(=O)Nc2ccc(F)cc2)c1 -9.05%, COc1ccc(NC(=S)N2CCN(Cc3ccc(C)cc3)CC2)cc1 1.39%, COc1ccc(OC)c(C(=O)c2coc3ccc(O)c(CN(C)C)c23)c1 -6.21%, CCOC(=O)C(C)(C)N(Cc1ccccc1C)S(=O)(=O)c1ccc(Cl)c([N+](=O)[O-])c1 -14.5%, CCN1/C(=C\c2ccc3ccccc3[n+]2CC)Sc2cc(C)ccc21 37%, O=C1CC(Cc2ccc(Cl)cc2)C(=O)N1c1cc(Cl)ccn1 (stereo not drawn) 2.69%, CCc1cc(C(=O)c2ccc(OC)cc2)c(N)s1 -2.44%, Cc1cc(NC(=O)CSc2nnc(-c3ccncc3)n2C)n(-c2ccccc2)n1 -2.6%, O=C(C1=NN(c2ccccc2)C2C(=O)N(c3ccccc3)C(=O)C12)c1ccccc1 (stereo not drawn) 13%, CCC1OC23CCCCC2C(C#N)(C(=N)O3)C1(C#N)C#N (stereo not drawn) 1.01%, N=c1c(C(=O)NCc2ccc(F)cc2)cc2c(=O)n3ccccc3nc2n1Cc1cccnc1 -11.4%, Cc1nn(-c2ccccc2Cl)c(Cl)c1/C=N/Nc1nc2ccccc2s1 -4.65%, CC(C)C1OC2(C)OC(=N)C1(C#N)C(C#N)(C#N)C2c1ccccc1 (stereo not drawn) -7.88%, CCCc1cc(NC(=O)COC(=O)c2nccnc2N)n(-c2ccccc2)n1 0.425%
